# About 83,000 compounds went through this panel and 20% of them were active in at least one assay; those are over-represented in the sample as a whole.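 Compound tested at a single concentration for 48 hours in 96-well plates; a percent growth value below 10 was scored as active.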 Calls of active or inactive are those of the source.
# Test system: HL-60(TB) leukemia
# Test: NCI-60 one-dose screen, 48 h (100 = growth as untreated, 0 = no growth, -100 = all killed)
# Details: 10 µM unless noted
row,Structure (SMILES),growth
1,Cc1ccc(-n2nnnc2N)c(C)c1,117% (inactive)
2,CSc1nc(NCCO)c(C#N)c(-c2cccc([N+](=O)[O-])c2)n1,104% (inactive)
3,O=C1/C(=C/c2ccc(Cl)cc2)CN(C(=O)C(Cl)Cl)C/C1=C\c1ccc(Cl)cc1,-19.3% (active)
4,CC(=O)Nc1ccc(C(=O)Nc2cc(-c3ccccc3)ccc2N)cc1,65.5% (inactive)
5,CCn1cc(C(=O)O)c(=O)c2cnc(N3CCCC3)nc21,75.9% (inactive)
6,Cn1cccc1/C=C1\C(=O)Nc2ccccc21,103% (inactive)
7,CCOC(=O)C1(C(=O)OCC)N=C(c2ccccc2)C=C1c1ccccc1,87.2% (inactive)
8,COc1nc(N)nc(-n2c(-c3ccc(C)cc3)nc3ccccc32)c1NCc1ccc(C)cc1,101% (inactive)
9,CN1CCN(c2ccc3nc(/N=C/c4ccc5sc(-c6ccc([N+](=O)[O-])cc6)nc5c4)sc3c2)CC1,109% (inactive)
10,Cn1cnc([N+](=O)[O-])c1N1c2ccncc2Sc2ccncc21,87.5% (inactive)
11,COC(=O)c1[nH]c(=O)c(C#N)c(C(=O)OC)c1C(=O)c1ccccc1,94.8% (inactive)
12,CC(C)(C)NC(=O)C(OC(=O)c1cccc(Cl)c1)c1ccc(Cl)cc1 (stereo not given),103% (inactive)
13,N#Cc1cccc(-c2nc3ccccn3c2NCCN2CCOCC2)c1,101% (inactive)
14,COc1cc2c(cc1-c1c(C)noc1C)ncc1nc(C3CCCC3)n([C@H](C)COC(F)F)c12,27.8% (inactive)
15,COc1ccc(C2C3CCc4ccccc4C3=NN2C(=O)c2cc(OC)c(OC)c(OC)c2)cc1O (stereo not given),84.7% (inactive)
16,CC(=O)[C@@H]1CC[C@]2(C(=O)O)CC[C@]3(C)[C@H](CC[C@@H]4[C@@]5(C)Cc6c([nH]c7ccccc67)C(C)(C)[C@@H]5CC[C@]43C)[C@@H]12,53.4% (inactive)
17,CN1CCN(C(=O)OCc2nc3c(N4CCOCC4)nc(-c4ccccc4)nc3n2C)CC1,-32.5% (active)
18,Cc1ccc(/C(C#N)=C/c2ccc3c(c2)OCO3)cc1,67.5% (inactive)
19,CC(=O)Nc1c(C(=O)Nc2ccccc2)sc2nc3c(cc12)C(OC(C)=O)CCC3 (stereo not given),18.6% (inactive)
20,Cn1cc(-c2ccc(F)c(C(F)(F)F)c2)nc1C1CCN(c2ncnc3[nH]ncc23)CC1,84.7% (inactive)

row,Structure (SMILES),growth
1,CCc1nnc(CNc2ccc(Cl)cc2)o1,92% (inactive)
2,O=C1/C(=C/c2ccc(O)c(O)c2)COc2ccc(-c3ccccc3)cc21,-15.8% (active)
3,C/C(Cc1ccc(Cl)cc1)=C(\c1ccc(OCCN2CCCCCC2)cc1)c1ccc(OC(=O)Cc2ccccc2)cc1,15.8% (inactive)
4,CC(C)N1C(=O)S/C(=C2/SC(=O)N(C(C)C)C2=O)C1=O,98.4% (inactive)
5,COc1cccc(/C=N/NC(=S)NC2CC3CCC2C3)c1O (stereo not given),71.3% (inactive)
6,COc1ccc(/C=C(\C#N)n2nnc3cc(Cl)ccc32)cc1,-6.14% (active)
7,CCCCCCCCCCOC(C)=O,107% (inactive)
8,CC(=O)[C@@H]1CC[C@]2(C(N)=O)CC[C@]3(C)[C@H](CC[C@@H]4[C@@]5(C)CCCNC(C)(C)[C@@H]5CC[C@]43C)[C@@H]12,91% (inactive)
9,COc1ccc(/C(=C2\O[C@@H]([C@H]3COC(C)(C)O3)[C@H]3OC(C)(C)O[C@@H]23)c2cc(OC)c(OC)c(OC)c2)cc1O,20.7% (inactive)
10,COC(=O)/C(=C\c1c(C)[nH]c2ccccc12)S(=O)(=O)c1ccccc1,-27.3% (active)
11,CCCCCCCCCc1ccc(OCCOCCOCCOCCOCCOCCOCCOCCOCCO)cc1,-40.9% (active)
12,O=C(O)c1ccc2nc(-c3ccc(OCCCCCOc4ccc(-c5nc6ccc(C(=O)O)cc6[nH]5)cc4)cc3)[nH]c2c1,108% (inactive)
13,COC(=O)[C@]12CC[C@@H](C)[C@H](C)[C@@H]1C1=CC[C@@H]3[C@@]4(C)C[C@@H](OC(C)=O)[C@H](OC(C)=O)[C@@](C)(COC(C)=O)[C@@H]4[C@H](O)C[C@@]3(C)[C@]1(C)CC2,-10.2% (active)
14,Cc1nn(-c2ccccc2)c2nc3c(nc12)C1=NCCN1C(c1ccc(Cl)cc1)N3 (stereo not given),70.7% (inactive)
15,Cc1nc(Nc2ccc(NC(=S)Nc3ccccc3)cc2)nc2nc(Nc3cccc(Cl)c3)[nH]c(=O)c12,57.1% (inactive)
16,COc1cc([C@@H]2NC(=O)NC(C)=C2C(=O)Nc2nc(-c3ccc(Cl)cc3)cs2)ccc1O,100% (inactive)
17,O=c1c2cccc3c(NC4CCCCC4)ccc(c32)c2nc3ccccc3n12,62.6% (inactive)
18,COc1ccc(C(=O)c2cc(F)c(F)c(OC)c2F)cc1OC(=O)CCl,11.7% (inactive)
19,CCCCCCCCCCCCCCCCCCNCc1ccc(Cl)cc1,-65.8% (active)
20,CN1CCC2(CC1)NC(=O)c1c(c3ccc(Cl)c(Cl)c3n1C)C2C#N (stereo not given),70.8% (inactive)
